# Test results published in PubChem BioAssay AID2216 (Broad Institute, 2009).
# The whole screen tested about 300,000 compounds, of which about 3,300 (1.1%) were called active. About 6% were inconclusive and are not listed. The sample as a whole holds a higher share of actives than the screen did. A number with no mark means an inactive call.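 How the source made its calls: active means more than half of the replicate wells show a fall in the fluorescence ratio signal beyond about 16% (limit read from the data, passing the limit was not always enough); inconclusive means exactly half of the replicate wells pass the set limit; inactive means fewer than half of replicates pass the limit.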
# Test system: Ran GTPase (GTP-bound) - importin-beta complex
# Test: inhibitors of RanGTP-importin-beta interaction, primary screen, biochemical, FRET, CFP-Ran, YFP-importin-beta, homogeneous (AID 2216);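 further: 0% = DMSO wells and 100% = Ran loaded with GDP instead of GTP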
# Details: cell-free CFP-Ran/YFP-importin-beta FRET ratio; active compounds read high; concentration not given here
row,SMILES,inhibition
1,COc1cc(SC)ccc1C(=O)Nc1nc(C)cs1,18.1% (active)
2,Cc1ccccc1OCC(=O)NNC(=O)c1ccc(-n2cncn2)c([N+](=O)[O-])c1,3.51%
3,CCCCn1c(N)c(N(CCOC)C(=O)c2cccc(S(=O)(=O)N3CCCCC3)c2)c(=O)[nH]c1=O,6.51%
4,CCN(CC)CCn1c(N)c(S(=O)(=O)c2ccccc2)c2nc3ccccc3nc21,0.032%
5,CC(C)Cn1c(N)c(C(=O)NCc2cccs2)c2nc3ccccc3nc21,73.8% (active)
6,CCOc1ccc(C2C3=C(CCCC3=O)N(CC(=O)O)C3=C2C(=O)CCC3)cc1,63.4% (active)
7,O=C(c1ccc(F)c(S(=O)(=O)N2CCOCC2)c1)N(CCc1ccccc1)Cc1ccccc1,7.49%
8,CCCN(CCC)C(=S)Nc1cc(C(=O)OC)ccc1C(=O)OC,41% (active)
9,CCOc1ccc(N=Cc2c(O)n(-c3cccc(C)n3)c(=O)c3ccccc23)cc1,22.9% (active)
10,O=C(Nc1ccccc1-c1nc2ccccc2[nH]c1=O)c1cccs1,-0.663%
11,O=C(Nc1cc2ccccc2oc1=O)C1CCCCC1,4.19%
12,O=C(NC(Cc1ccccc1)C(=O)N1CCCC(C(F)(F)F)C1)c1ccccc1 (stereo unspecified),-0.899%
13,Cc1nc2ccccc2c(=O)n1-c1ccc(NS(=O)(=O)c2ccc(F)cc2F)cc1,0.359%
14,NC(=O)c1cc2ccccc2o/c1=N/NC(=O)c1cccc(F)c1,-7.02%
15,CC(=O)c1ccc(S(=O)(=O)N2CCN(c3nc4c(C)c(C)ccc4cc3C#N)CC2)cc1,6.35%
16,Cc1ccc(N2C(=O)C3CC3C2=O)cc1 (stereo unspecified),1.85%
17,COc1ccc(Cl)cc1NC(=O)CN(C)C(=O)c1cc(-c2cccs2)nn1-c1ccccc1,0.469%
18,Cc1cc2c(cc1C)NC(c1ccccn1)C1=C(CC(C)(C)CC1=O)N2 (stereo unspecified),-3.07%
19,Nc1ccccc1/C=N\N=C/c1ccccc1N,1.49%

row,SMILES,inhibition
1,Cc1ccc2nc(NC(=O)CSc3nc(=O)n(CCCN(C)C)c4c3CCC4)sc2c1,1.53%
2,O=C1N[C@@H](Cc2ccccc2)C(=O)N2[C@@H]3N(S(=O)(=O)c4ccc(F)cc4)c4ccccc4[C@]3(Br)C[C@@H]12,5.5%
3,CCS(=O)(=O)c1ccc(-c2cccc(NC(=O)c3ccc(Br)o3)c2)nn1,2.1%
4,CC(OC(=O)CNC(=O)c1ccco1)C(=O)Nc1ccc(Cl)cn1 (stereo unspecified),0.318%
5,CCN(CC(=O)Nc1cccc(S(=O)(=O)N2CCCCC2)c1)Cc1ccccc1,16.2% (active)
6,CC1CCN(c2ccc(-c3ccc(NC(=O)c4ccco4)cc3)nn2)CC1,0.987%
7,CC(=O)Nc1cc2ccc(OC(C)=O)cc2oc1=O,33.6% (active)
8,Cc1ccc(-n2ncc3c(=O)n(-c4ccc(C)c(C)c4)c(-c4ccco4)nc32)cc1,-0.295%
9,CCCCn1c(N)c(N(CCOC)C(=O)c2sc3ccccc3c2Cl)c(=O)[nH]c1=O,7.27%
10,CCCNS(=O)(=O)c1ccc2c(c1)CCCN2C(C)=O,23.9% (active)
11,COc1ccc(-n2cnc3cc(C(=O)NC4CCCC4)ccc32)cc1,-1.26%
12,O=S(=O)(NCCNS(=O)(=O)c1ccccc1)c1ccccc1,1.2%
13,CC(=O)N1CCc2c(sc(NC(=O)CCS(=O)(=O)c3ccccc3)c2C#N)C1,2.62%
14,CCN1CCc2nc(NC(=O)c3cc(F)c(F)cc3Cl)sc2C1,19.6% (active)
15,O=C(COC(=O)c1ccc([N+](=O)[O-])cc1Cl)NC(=O)c1ccccc1,-13.9%
16,Cc1cccc(N2CCN(C(=O)CCS(=O)(=O)c3ccc4c(c3)NC(=O)C(C)S4)CC2)c1C (stereo unspecified),1.94%
17,CC(=O)Oc1ccc2c(C)c(CC(C)O)c(=O)oc2c1 (stereo unspecified),10%
18,O=C(CSC(=S)N1CCOCC1)c1ccccc1,0.663%
19,O=C1c2ccccc2S(=O)(=O)N1CC(O)Cn1c2ccccc2c2ccccc21 (stereo unspecified),3.48%

row,SMILES,inhibition
1,CC(=O)c1cc(C#N)c(N2CCCCC2)nc1C,2.36%
2,Cc1ccc(NC(=O)CN2CCc3ccccc3C2)cc1C,6.66%
3,Cc1onc(C(=O)Nc2ccc3c(c2)OCO3)c1[N+](=O)[O-],0.97%
4,COC(=O)c1ccc2c(C(C)(C)O)c(C(C)(C)O)[nH]c2c1,35.4% (active)
5,Cc1ccc(C)c(OCCC(=O)OCC(=O)c2ccc3c(c2)NC(=O)CO3)c1,0.406%
6,O=C(N[C@@H](Cc1ccccc1)C(=O)OCc1ccccc1)c1nc[nH]c1C(=O)NC1CCNCC1,1.19%
7,Cc1ccc(S(=O)(=O)n2cccc2CO)cc1,-0.413%
8,COc1ccc(NC(=O)CN(C)C(=O)Cc2coc3cc(C)c(C)cc23)cc1,0.0585%
9,COc1ccc(NC(=O)CN(C)C(=O)c2n[nH]c3ccccc23)cc1,-0.623%
10,O=C(NNC(=O)c1cc(-c2ccccc2Cl)nc2ccccc12)c1csc(N2CCOCC2)n1,1.15%
11,CC(C)(C)c1ccc(C(=O)NCc2ccco2)cc1,-1.24%
12,COc1ccccc1N1N=C(c2cccs2)CC1c1ccccc1 (stereo unspecified),-0.43%
13,COc1ccc2oc(C(=O)NCc3ccco3)c(C)c2c1,-0.417%
14,CCC(C)c1ccccc1N1CC(C(=O)N2CCN(S(=O)(=O)c3ccc(F)cc3)CC2)CC1=O (stereo unspecified),1.46%
15,Cc1cc(C)c2nc(SCCC#N)nc(C)c2c1,4.53%
16,Cc1ccc2nc(N3CCN(C(=O)c4ccco4)CC3)sc2c1,-2.41%
17,COc1cccc(C(=O)N/N=C(\C)c2cccc(NC(=O)c3ccc(F)cc3)c2)c1OC,-1.6%
18,COc1ccc(CCNc2cc(N3CCN(C(=O)c4ccccc4OC)CC3)ccc2[N+](=O)[O-])cc1OC,3.89%
